Data taken from the supplement of paper PMC7724964.

B1: unnamed (peptide)
chain: MNFMDIWDHMAIPPEQ
B2: unnamed (peptide)
chain: YDWFSAVVEDQWEKVS
B3: unnamed (peptide)
chain: YEEFLDLNSNLQGLKT
B4: unnamed (peptide)
chain: DFNNNTGPRLAAETIV
B5: unnamed (peptide)
chain: GAGELEWYPIWWDVTH
B6: unnamed (peptide)
chain: AHFELMNNNWLVPEFW
B7: unnamed (peptide)
chain: EELWDQWHSWVTEPDE
B8: unnamed (peptide)
chain: GDYMSMLFMQEWGPFN
B9: unnamed (peptide)
chain: PKWEFFQDHTQDHHNQ
B10: unnamed (peptide)
chain: PVQWGDWSYPYDLSGQ
B11: unnamed (peptide)
chain: HVQWINHSFMMDMPQN
B12: unnamed (peptide)
chain: NDQYTWSQVHQGWLPL
B13: unnamed (peptide)
chain: EQWWHTPQSVQAWINS
B14: unnamed (peptide)
chain: WEGYYQFLVPDTHTSE
B15: unnamed (peptide)
chain: TPWWETTSTVMTYIKM
B16: unnamed (peptide)
chain: LDWDWVQWHFDDAMRW
B17: unnamed (peptide)
chain: WREEPHFHRDENGNII
B18: unnamed (peptide)
chain: AWFEGPFDTSHWQWEA
B19: unnamed (peptide)
chain: PWHARDMNGNWTQRIE
B20: unnamed (peptide)
chain: MEVFDMNGNYPVRSRT
B21: unnamed (peptide)
chain: GIVPWWHDSGDHWGPL
B22: unnamed (peptide)
chain: VVYTGVDHNGNMYPVR
B23: unnamed (peptide)
chain: ESEGSHYWNYFADAIA
B24: unnamed (peptide)
chain: QVDQGEYVYGFWWEVL
B25: unnamed (peptide)
chain: YFYLDSNNNQVIPSSV
B26: unnamed (peptide)
chain: DWVLYKEWVPQWPHNF
B27: unnamed (peptide)
chain: GYKLWETETSWWFVPA
B28: unnamed (peptide)
chain: PWDMIWDDPSWAPMLE

Target: T1, SND1 650-910 TUDOR+SNase (domain begin residue: 650, domain end residue: 910), Q7KZF4
T1 chain: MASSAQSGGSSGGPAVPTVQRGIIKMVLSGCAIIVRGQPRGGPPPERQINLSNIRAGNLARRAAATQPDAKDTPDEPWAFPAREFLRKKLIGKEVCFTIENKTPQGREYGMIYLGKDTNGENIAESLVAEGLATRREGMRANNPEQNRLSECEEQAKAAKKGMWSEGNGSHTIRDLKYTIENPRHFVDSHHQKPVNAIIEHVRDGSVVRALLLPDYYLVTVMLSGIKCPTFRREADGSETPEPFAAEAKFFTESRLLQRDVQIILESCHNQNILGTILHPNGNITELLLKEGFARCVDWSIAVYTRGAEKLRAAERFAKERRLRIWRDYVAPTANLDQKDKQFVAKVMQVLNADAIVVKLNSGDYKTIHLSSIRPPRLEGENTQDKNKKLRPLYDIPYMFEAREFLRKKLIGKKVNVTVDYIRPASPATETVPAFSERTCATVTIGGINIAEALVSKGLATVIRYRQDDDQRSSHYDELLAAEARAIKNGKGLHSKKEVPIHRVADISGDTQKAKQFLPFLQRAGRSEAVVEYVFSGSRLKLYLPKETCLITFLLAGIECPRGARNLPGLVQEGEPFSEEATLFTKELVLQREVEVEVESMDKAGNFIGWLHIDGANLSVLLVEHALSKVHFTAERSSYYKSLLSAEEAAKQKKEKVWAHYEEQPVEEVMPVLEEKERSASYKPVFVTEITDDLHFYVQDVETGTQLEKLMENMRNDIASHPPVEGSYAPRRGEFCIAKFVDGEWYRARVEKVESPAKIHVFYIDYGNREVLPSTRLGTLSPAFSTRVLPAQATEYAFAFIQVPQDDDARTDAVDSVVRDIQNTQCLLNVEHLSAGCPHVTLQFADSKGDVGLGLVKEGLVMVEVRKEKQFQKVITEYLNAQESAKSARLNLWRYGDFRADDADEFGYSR
Test: phage ELISA signal ratio (GST-PRM binding over GST background); higher = stronger binding of peptide-phage to the PRM
Procedure, shortened: (§1)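 Approximately 48 individual clones from selection rounds 4 and 5 were tested by phage ELISA, and those scoring positive were sequenced. They came from five rounds of selecting an M13 phage library of randomized, cysteine-free, glycine-flanked hexadecapeptides on the gene-8 major coat protein against human peptide recognition domains fused to the C-terminus of glutathione S-transferase (GST) in 96-well plates. Each figure in the table is the ELISA signal on the GST-domain fusion relative to the signal on GST alone.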

| Binder | phage ELISA signal ratio |
| --- | --- |
| B1 | 7.06 |
| B2 | 6.56 |
| B7 | 4.69 |
| B8 | 5.51 |
| B28 | 7.49 |

Target: T2, SPSB2 26-221 SPRY (domain begin residue: 26, domain end residue: 221), Q99619
T2 chain: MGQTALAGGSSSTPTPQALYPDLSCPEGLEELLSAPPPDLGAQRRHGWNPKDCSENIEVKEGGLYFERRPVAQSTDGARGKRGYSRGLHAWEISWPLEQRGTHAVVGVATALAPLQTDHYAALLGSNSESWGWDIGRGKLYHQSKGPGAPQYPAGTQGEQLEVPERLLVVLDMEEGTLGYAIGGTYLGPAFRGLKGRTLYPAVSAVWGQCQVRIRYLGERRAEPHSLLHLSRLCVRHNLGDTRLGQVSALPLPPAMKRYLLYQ
Test: as above
Procedure, shortened: as §1

| Binder | phage ELISA signal ratio |
| --- | --- |
| B3 | 12.3 |
| B4 | 11.5 |
| B6 | 30.8 |
| B17 | 28.9 |
| B19 | 12.3 |
| B20 | 25 |
| B22 | 9.45 |
| B25 | 21.9 |

Target: T3, SPRED2 1-124 WH1 (domain begin residue: 1, domain end residue: 124), Q7Z698
T3 chain: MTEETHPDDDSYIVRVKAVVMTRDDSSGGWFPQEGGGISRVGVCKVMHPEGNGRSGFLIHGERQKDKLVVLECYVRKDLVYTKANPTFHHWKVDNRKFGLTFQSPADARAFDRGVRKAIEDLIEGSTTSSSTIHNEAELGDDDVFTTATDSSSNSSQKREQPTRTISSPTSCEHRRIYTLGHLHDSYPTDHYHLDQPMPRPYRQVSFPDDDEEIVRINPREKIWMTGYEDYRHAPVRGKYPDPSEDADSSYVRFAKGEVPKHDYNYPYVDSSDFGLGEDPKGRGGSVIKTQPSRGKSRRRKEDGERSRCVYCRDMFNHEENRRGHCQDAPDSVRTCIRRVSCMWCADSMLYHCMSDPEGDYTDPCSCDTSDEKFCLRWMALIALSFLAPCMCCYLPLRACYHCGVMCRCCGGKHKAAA
Test: as above
Procedure, shortened: as §1

| Binder | phage ELISA signal ratio |
| --- | --- |
| B5 | 17.3 |
| B10 | 12.6 |
| B18 | 7.72 |
| B21 | 19.4 |
| B27 | 14 |

Target: T4, SHC1 149-317 PID (domain begin residue: 149, domain end residue: 317), P29353
T4 chain: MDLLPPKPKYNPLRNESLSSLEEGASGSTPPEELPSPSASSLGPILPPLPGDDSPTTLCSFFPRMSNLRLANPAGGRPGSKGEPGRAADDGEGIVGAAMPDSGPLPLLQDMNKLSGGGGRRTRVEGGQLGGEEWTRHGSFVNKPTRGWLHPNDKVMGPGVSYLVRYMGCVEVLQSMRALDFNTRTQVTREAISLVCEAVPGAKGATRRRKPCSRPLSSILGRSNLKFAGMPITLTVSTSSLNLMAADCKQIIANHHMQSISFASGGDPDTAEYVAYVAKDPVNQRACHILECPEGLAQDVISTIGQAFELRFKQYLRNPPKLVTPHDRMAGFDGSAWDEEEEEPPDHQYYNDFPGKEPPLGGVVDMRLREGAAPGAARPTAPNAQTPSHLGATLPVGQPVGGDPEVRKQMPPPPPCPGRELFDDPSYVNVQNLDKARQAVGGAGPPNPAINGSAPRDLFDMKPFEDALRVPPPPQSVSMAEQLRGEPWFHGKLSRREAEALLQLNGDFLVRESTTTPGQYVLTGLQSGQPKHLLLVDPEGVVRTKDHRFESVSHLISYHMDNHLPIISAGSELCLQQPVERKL
Test: as above
Procedure, shortened: as §1

| Binder | phage ELISA signal ratio |
| --- | --- |
| B9 | 6.37 |
| B11 | 15.5 |
| B14 | 18.9 |
| B23 | 18.2 |
| B24 | 9.85 |

Target: T5, SPRED3 1-117 WH1 (domain begin residue: 1, domain end residue: 117), Q2MJR0
T5 chain: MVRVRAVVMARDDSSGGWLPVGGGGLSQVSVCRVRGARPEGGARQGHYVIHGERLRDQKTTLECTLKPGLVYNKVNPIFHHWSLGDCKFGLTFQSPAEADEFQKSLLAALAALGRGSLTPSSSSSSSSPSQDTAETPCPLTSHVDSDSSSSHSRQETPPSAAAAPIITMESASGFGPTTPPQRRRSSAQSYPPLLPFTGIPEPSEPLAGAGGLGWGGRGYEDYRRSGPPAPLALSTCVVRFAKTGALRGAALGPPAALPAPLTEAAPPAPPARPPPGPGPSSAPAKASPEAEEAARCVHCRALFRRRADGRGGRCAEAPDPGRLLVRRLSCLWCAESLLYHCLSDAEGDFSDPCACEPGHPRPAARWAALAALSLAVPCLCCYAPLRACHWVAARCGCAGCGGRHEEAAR
Test: as above
Procedure, shortened: as §1

| Binder | phage ELISA signal ratio |
| --- | --- |
| B12 | 26.5 |
| B13 | 19.5 |
| B15 | 19.4 |
| B16 | 7.1 |

Target: T6, SFN 1-236 14-3-3 (domain begin residue: 1, domain end residue: 236), P31947
T6 chain: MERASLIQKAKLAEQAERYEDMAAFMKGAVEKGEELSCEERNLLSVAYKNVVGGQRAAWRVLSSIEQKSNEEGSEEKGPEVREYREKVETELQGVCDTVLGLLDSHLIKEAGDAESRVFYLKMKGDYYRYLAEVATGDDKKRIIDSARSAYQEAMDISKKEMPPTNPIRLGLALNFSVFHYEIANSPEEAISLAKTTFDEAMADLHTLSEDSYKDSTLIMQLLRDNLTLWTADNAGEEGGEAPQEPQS
Test: as above
Procedure, shortened: as §1

| Binder | phage ELISA signal ratio |
| --- | --- |
| B26 | 17.1 |
